Data taken from PubChem BioAssay.
“And” between values parts separate entries of the source, which are not always exact repeats. Equal values may be shown once. Values without a mark were called inactive. The source made the active and inactive calls. Unless noted, how the calls were made is not given here.

Assays:
[1] = antimalarial activity against Dd2 strain (AID 2302;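 active means growth inhibition above 50% at the single 2 µM test dose, taken to imply half-maximal potency below 2 µM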;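 further: 0% = DMSO untreated growth and 100% = chloroquine plus artemisinin killed control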); conditions: P. falciparum Dd2 in RBCs, LDH growth readout, 72 h; at 2 µM; active compounds read high
[2] = human hepatoma cell viability loss – ATP luminescence, cytotoxicity control for P. falciparum antimalarial project, primary screen (AID 2303;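 active means inhibition above 50%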;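 further: 0% = DMSO wells and 100% = digitonin-killed cells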); conditions: HepG2 viability, 24-48 h, at 10 µM, active compounds read high
[3] = target: L-lactate dehydrogenase (Plasmodium falciparum (isolate CDC / Honduras)) (UniProt Q27743); assay: PfLDH activity inhibition – cell lysate, 3D7 strain, counter-screen for P. falciparum growth inhibition project (AID 2304);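 further: 0% = vehicle and 100% = reference inhibitor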; conditions: P. falciparum 3D7 crude extract, LDH APAD/NBT absorbance; at 2 µM; active compounds read high
[4] = inhibition of 3D7 malaria parasite growth – strain 3D7 (AID 2306);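 further: 0% = DMSO wells and 100% = chloroquine plus artemisinin control wells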; conditions: P. falciparum 3D7 erythrocytic growth, LDH absorbance, 72 h; at 2 µM; active compounds read high
[5] = compounds altering circadian rhythm period length – cell-based, LOPAC library, luminescence reporter (AID 2774); conditions: circadian reporter cells, at 7 µM, actives lie on both sides;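 further: values are relative to mean of DMSO wells on each plate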

L-lactate dehydrogenase (Plasmodium falciparum (isolate CDC / Honduras)), sequence (Q27743 whole entry, looked up): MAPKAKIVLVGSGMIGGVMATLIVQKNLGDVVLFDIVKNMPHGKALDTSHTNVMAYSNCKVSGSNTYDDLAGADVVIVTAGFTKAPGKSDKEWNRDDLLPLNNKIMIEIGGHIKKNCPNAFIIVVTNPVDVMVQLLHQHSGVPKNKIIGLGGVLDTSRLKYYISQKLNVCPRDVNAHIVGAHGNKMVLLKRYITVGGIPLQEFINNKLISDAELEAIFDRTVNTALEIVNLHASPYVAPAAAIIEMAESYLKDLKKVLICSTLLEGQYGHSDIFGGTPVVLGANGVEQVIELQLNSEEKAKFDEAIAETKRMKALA

Row | Compound | growth inhibition [1] | inhibition [2] | inhibition [3] | growth inhibition [4] | period change [5]
1 | CC[C@H](C)[C@H](NC(=O)[C@H](CC1CCCCC1)[C@H](CC)N(O)C=O)C(=O)Nc1ccccn1 | 95% (active) | 14% | -1% | 96% (active) | –
2 | COc1ccc(Nc2nc(NN=Cc3cc(Br)ccc3O)nc(Nc3ccc([N+](=O)[O-])cc3)n2)cc1 | 37% | 27% | 7% | 97% (active) | –
3 | O=C(NC=Nc1cc([N+](=O)[O-])c(-c2ccncc2)n1-c1ccccc1)c1cccc(O)c1 | 56% (active) | 2% | 4% | 100% (active) | –
4 | CCOc1cc(C=Cc2nc3ccccc3c(=O)[nH]2)cc(Cl)c1O | 90% (active) | 25% | 2% | 83% (active) | –
5 | CCC[C@@H]([C@@H](CC1CCCCC1)C(=O)N[C@H](C(=O)Nc1nccc(N)n1)C(C)(C)C)N(O)C=O | 82% (active) | 25% | 5% | 96% (active) | –
6 | CN(C)c1nc(NCc2ccccc2)nc(NN=Cc2cc([N+](=O)[O-])ccc2O)n1 | 90% (active) | 48% | -5% | 100% (active) | –
7 | C[C@@H]([C@@H](CCCc1ccc(Cl)cc1)C(=O)N[C@H](C(=O)Nc1cccnc1)C(C)(C)C)N(O)C=O | 99% (active) | 7% | 1% | 100% (active) | –
8 | COc1cc(-c2nc(-c3ccc4c(c3)CCC4=NO)c(-c3ccncc3)[nH]2)ccc1OCCN1CCN(C)CC1 | 77% (active) | 53% (active) | 3% | 99% (active) | –
9 | Oc1ccc2ccccc2c1C=NNc1nc(Nc2ccccc2)nc(N2CCOCC2)n1 | 49% | 66% (active) | -5% | 100% (active) | –
10 | Oc1cccc(-c2nc(-c3cccc(I)c3)c(-c3ccc(-c4nc(-c5cccc(O)c5)[nH]c4-c4cccc(I)c4)cc3)[nH]2)c1 | 66% (active) | -4% | -2% | 96% (active) | –
11 | CCC[C@@H]([C@@H](CC1CCCCC1)C(=O)N[C@H](C(=O)Nc1ccccn1)[C@H](C)CC)N(O)C=O | 87% (active) | 24% | 2% | 96% (active) | –
12 | CCCO[C@H](C(=O)OC)[C@@H](CC1Cc2ccccc2C1)C(=O)NCCC1=CCCCC1 | 57% (active) | 6% | 1% | 93% (active) | –
13 | N=C(N)c1ccc(C=Cc2ccc(C(=N)N)cc2O)cc1 | 80% (active) | 10% | 4% | 92% (active) | –
14 | COc1ccc2nc(/N=C(/N)NC(=O)Nc3ccccc3)nc(C)c2c1 | 15% | 3% | -1% | 90% (active) | –
15 | CO[C@H](C)[C@H](NC(=O)[C@H](CC(C)C)[C@H](CCC(F)(F)F)N(O)C=O)C(=O)Nc1nccs1 | 96% (active) | 0% | 1% | 99% (active) | –
16 | CCC[C@@H]([C@@H](CC(C)C)C(=O)N[C@@H](CCCN=C(N)NS(C)(=O)=O)C(=O)Nc1nccs1)N(O)C=O | 41% | 10% | 0% | 95% (active) | –
17 | c1cc2nc(CCCCCc3nc4ccc(C5=N[C@@H]6CCCC[C@@H]6N5)cc4[nH]3)[nH]c2cc1C1=N[C@@H]2CCCC[C@@H]2N1 | 98% (active) | 8% | 1% | 96% (active) | –
18 | COc1cc(C=C(C2=NC(=O)CS2)c2nc3cccnc3n2C)ccc1O | 48% | 7% | -7% | 89% (active) | –
19 | Nc1ccc(-c2nc3cc(C4=N[C@H]5CCCC[C@H]5N4)ccc3o2)cc1[N+](=O)[O-] | 33% | 16% | 1% | 95% (active) | –
20 | CN(C)c1nc(NN=Cc2cc(Cl)ccc2O)nc(Nc2ccc(F)cc2)n1 | 46% | 32% | -3% | 94% (active) | –
21 | COc1ccc(Nc2nc(NN=Cc3cc(Cl)ccc3O)nc(Nc3ccccc3)n2)cc1 | 10% | 55% (active) | 0% | 100% (active) | –

Row | Compound | growth inhibition [1] | inhibition [2] | inhibition [3] | growth inhibition [4] | period change [5]
22 | COc1ccc2ncc(F)c(CCN3C[C@H](CNCc4nc5c(cc4Cl)OCC(=O)N5)[C@H](O)C3)c2n1 | 15% and 23% and 30% | 13% and 5% and 12% | 0% and -2% and 2% | 93% (active) and 90% (active) | –
23 | O=[N+]([O-])c1ccc(C=NO)nc1 | 98% (active) | 80% (active) | 2% | 80% (active) | –
24 | CC1CCC(C[C@@H](C(=O)N[C@@H](CCC(=O)N2CCCCC2)C(=O)Nc2nccs2)[C@H](C(C)C)N(O)C=O)CC1 (some centres not stated) | 70% (active) | 38% | 7% | 87% (active) | –
25 | O=C(/C=C/c1ccc(Cl)c(Cl)c1)NCCCCCN1CC[C@H](c2c[nH]c3ccccc23)[C@@H](O)C1 | -2% | 34% | -3% | 99% (active) | –
26 | CC(=NNC(N)=O)C1=C(O)C(c2ccccc2)N(C2CCCCC2)C1=O (configuration not stated) | 96% (active) | 59% (active) | 0% | 93% (active) | –
27 | C=CC[C@H](C[C@H](O)[C@H](Cc1ccccc1)NC(=O)c1ccc(-c2cccnn2)cc1)C(=O)NC1CCCCC1 | -1% | 2% | 4% | 83% (active) | –
28 | Cc1[nH]c2c(c(=O)c1Cl)-c1ccc(Oc3cccc(C(F)(F)F)c3)cc1C2=O | 97% (active) | 25% | 2% | 98% (active) | –
29 | O=C(Nc1cccc(-c2nn3ccccc3c2-c2ccnc(Nc3ccc(-c4cc[nH]n4)cc3)n2)c1)c1c(F)cccc1F | 98% (active) | 68% (active) | 5% | 98% (active) | –
30 | Cc1cc(-c2cc(-c3ccc(OCCN(C)C)cc3)[nH]c2-c2ccc3c(c2)CCC3=NO)ccn1 | 92% (active) | -13% | -3% | 100% (active) | –
31 | CC(C)C[C@@H](C(=O)N[C@H](C(=O)Nc1nccs1)C(C)(C)C)[C@H](CCC(F)(F)F)N(O)C=O | 71% (active) | 11% | 5% | 97% (active) | –
32 | COc1cc(-c2nc(-c3ccc4c(c3)CCC4=NO)c(-c3ccncc3)[nH]2)ccc1OCCN1CCCCC1 | 80% (active) | 75% (active) | 1% | 101% (active) | –
33 | COc1ccc2nccc([C@@H](O)CN3CC[C@H](NCc4nc5c(cc4Cl)SCC(=O)N5)[C@H](F)C3)c2c1 | 94% (active) and 100% (active) | 10% and 20% | -3% and 1% | 94% (active) and 99% (active) | –
34 | O=C(/C=C/c1ccc(Cl)c(Cl)c1)NCCCCCN1CC[C@H](c2c[nH]c3ccccc23)[C@H](O)C1 | 9% | 12% | -5% | 96% (active) | –
35 | CN(C)C[C@H](O)[C@@H](c1ccccc1)c1ccc(Cl)cc1 | 4% | 4% | 2% | 99% (active) | –
36 | CCOc1cc(C=NNc2nc(C)cc(-n3nc(C)cc3C)n2)ccc1O | 52% (active) | 46% | 2% | 93% (active) | –
37 | CN(C)CCCOc1ccc(-c2nc(-c3ccc4c(c3)CCC4=NO)c(-c3ccncc3)[nH]2)cc1 | 63% (active) | 68% (active) | -3% | 96% (active) | –
38 | Nc1c2c(nc3ccccc13)C(=Cc1ccc(O)cc1)CCC2 | 6% | 9% | 5% | 99% (active) | –
39 | NC(N)=NN=Cc1c[nH]c2ccc(-c3ccccc3)cc12 | 61% (active) | 15% | -2% | 84% (active) | –
40 | N#CC(Cc1ccc(O)c(O)c1)C(=O)N1CCc2ccccc21 (configuration not stated) | – | – | – | – | 0.025 h
41 | N=C1Sc2ccccc2C2=NCCCN12 | – | – | – | – | -0.035 h
42 | C=CC[C@H](C[C@H](O)[C@H](Cc1ccccc1)NC(=O)c1ccc(-n2cccn2)cc1)C(=O)NC1CCCCC1 | 0% | 1% | 1% | 96% (active) | –
